Measurements reported in PubChem BioAssay.
Calls of active or inactive are those of the source. Unless noted, no rule for the calls is given here.

Columns and labels:
[1] = anti-His antibody binders, primary screen, artefact control for SMM control protein annotation, biochemical, small-molecule microarray, 635 nm fluorescence (AID 1128); details: anti-His Alexa647 antibody binding, higher = more signal;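 also: score merges feature fluorescence with signal-to-noise for each printed compound spot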
[2] = system: Human papillomavirus type 1a E7 protein (residues 1-88); experiment: HPV1a E7 small-molecule binders, primary screen, biochemical, small-molecule microarray, residues 1-88, 635 nm (AID 1129); details: small-molecule microarray binding, fluorescence 635 nm; higher = more signal
[3] = biological target: Focal adhesion kinase 1 (Homo sapiens) (UniProt Q05397); experiment: small-molecule microarray binders of FAK, primary screen, biochemical, 635/667 nm fluorescence, BSA, DTT (AID 1130); details: PTK2 binding, 635 nm fluorescence, higher = more signal;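 also: composite of spot emission at 667 nm and signal to noise over triplicate slides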
Focal adhesion kinase 1 (Homo sapiens), sequence (Q05397 whole entry, looked up): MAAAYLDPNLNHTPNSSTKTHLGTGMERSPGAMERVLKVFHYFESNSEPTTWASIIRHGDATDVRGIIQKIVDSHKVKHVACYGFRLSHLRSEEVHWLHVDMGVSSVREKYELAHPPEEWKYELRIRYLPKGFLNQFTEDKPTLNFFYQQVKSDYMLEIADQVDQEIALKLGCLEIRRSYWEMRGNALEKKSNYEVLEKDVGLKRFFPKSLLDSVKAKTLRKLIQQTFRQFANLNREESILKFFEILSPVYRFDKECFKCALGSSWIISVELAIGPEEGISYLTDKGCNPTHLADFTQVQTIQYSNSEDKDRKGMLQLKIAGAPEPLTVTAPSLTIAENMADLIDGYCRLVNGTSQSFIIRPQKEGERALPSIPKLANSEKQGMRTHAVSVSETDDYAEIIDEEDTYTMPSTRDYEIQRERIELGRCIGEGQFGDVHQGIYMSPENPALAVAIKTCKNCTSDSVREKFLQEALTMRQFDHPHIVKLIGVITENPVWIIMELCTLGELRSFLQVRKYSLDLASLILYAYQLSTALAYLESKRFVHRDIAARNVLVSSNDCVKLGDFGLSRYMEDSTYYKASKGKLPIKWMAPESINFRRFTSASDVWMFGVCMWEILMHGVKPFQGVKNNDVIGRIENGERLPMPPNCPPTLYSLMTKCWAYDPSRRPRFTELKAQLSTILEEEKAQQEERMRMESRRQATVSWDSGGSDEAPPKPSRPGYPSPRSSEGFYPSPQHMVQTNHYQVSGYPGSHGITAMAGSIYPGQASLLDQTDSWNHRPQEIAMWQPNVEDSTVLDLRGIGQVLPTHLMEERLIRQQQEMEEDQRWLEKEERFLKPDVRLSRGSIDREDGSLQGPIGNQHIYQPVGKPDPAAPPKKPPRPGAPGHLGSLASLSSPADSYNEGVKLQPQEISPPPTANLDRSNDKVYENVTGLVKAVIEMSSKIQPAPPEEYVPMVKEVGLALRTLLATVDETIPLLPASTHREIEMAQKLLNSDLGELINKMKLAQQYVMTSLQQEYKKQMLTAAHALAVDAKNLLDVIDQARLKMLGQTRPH

[4] = system: Fibrinogen (Alexa647-labelled); experiment: fibrinogen binders on compound microarrays, profiling panel, artefact control for SMM control-protein annotation, biochemical, small-molecule microarray, 635/667 nm fluorescence (AID 1131); details: fibrinogen-A647 binding fluorescence, higher = more signal;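 also: z-score merges 667 nm fluorescence with per-spot signal-to-noise over triplicate slides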
[5] = biological target: Follistatin (Homo sapiens) (UniProt P19883); experiment: follistatin binders on small-molecule microarrays, primary screen, biochemical, small-molecule microarray, 635/667 nm fluorescence (AID 1132); details: FST binding, 635 nm fluorescence, higher = more signal
Follistatin (Homo sapiens), sequence (P19883 whole entry, looked up): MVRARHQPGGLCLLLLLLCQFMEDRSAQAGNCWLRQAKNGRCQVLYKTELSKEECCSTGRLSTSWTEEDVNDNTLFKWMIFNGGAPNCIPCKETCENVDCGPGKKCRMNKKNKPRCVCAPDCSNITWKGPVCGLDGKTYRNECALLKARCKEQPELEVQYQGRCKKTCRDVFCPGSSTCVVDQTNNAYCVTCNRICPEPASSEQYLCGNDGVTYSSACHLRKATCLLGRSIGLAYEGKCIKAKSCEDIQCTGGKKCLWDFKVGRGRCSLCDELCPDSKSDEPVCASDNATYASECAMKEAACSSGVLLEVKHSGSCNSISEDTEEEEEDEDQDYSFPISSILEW

[6] = biological target: Fibroblast growth factor 2 (Homo sapiens) (UniProt P09038); experiment: FGF2 binders on small-molecule microarrays, primary screen, biochemical, small-molecule microarray, 635/667 nm fluorescence (AID 1133); details: small-molecule microarray binding, FGF2, fluorescence 635/667; higher = more signal
Fibroblast growth factor 2 (Homo sapiens), sequence (P09038 whole entry, looked up): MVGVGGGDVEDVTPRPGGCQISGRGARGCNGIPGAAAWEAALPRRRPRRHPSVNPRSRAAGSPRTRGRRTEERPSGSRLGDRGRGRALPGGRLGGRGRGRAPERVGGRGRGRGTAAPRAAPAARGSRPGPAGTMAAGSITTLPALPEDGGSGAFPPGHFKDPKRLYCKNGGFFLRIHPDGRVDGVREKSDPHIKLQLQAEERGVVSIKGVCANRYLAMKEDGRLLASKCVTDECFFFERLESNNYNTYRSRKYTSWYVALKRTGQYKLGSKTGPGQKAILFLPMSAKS

[7] = mitochondrial membrane potential change in A549 cells, profiling panel, cell-based, JC-1 fluorescence, basal, 24 h, 100 nL (AID 1138); details: higher = more signal;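 also: A549 lung adenocarcinoma cells under basal conditions with no added stimulus; test concentration not given here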
Lefty1 = Lefty1 binders on small-molecule microarrays, primary screen, biochemical, small-molecule microarray, 635/667 nm fluorescence (AID 1139); details: small-molecule microarray binding, fluorescence 635/667; higher = more signal
[8] = system: wheat germ agglutinin (Triticum aestivum), Alexa647-labelled; experiment: wheat germ agglutinin binders on compound microarrays, profiling panel, artefact control for SMM control-protein annotation, biochemical, small-molecule microarray, 635/667 nm fluorescence (AID 1140); details: WGA-A647 binding, 635 nm fluorescence, higher = more signal;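 also: score merges 667 nm feature emission with signal to noise over triplicate slides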
[9] = biological target: Luciferin 4-monooxygenase (Photinus pyralis) (UniProt P08659); experiment: firefly luciferase enzyme inhibitors, primary screen, biochemical, luminescence, purified enzyme, 2006 set (AID 1141); details: SteadyGlo luminescence, 30 min, higher = more signal, called active from +8 up or from −8 down;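 also: cell-free assay with purified firefly luciferase at 100 ng per well in PBS; test concentration not given here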
Luciferin 4-monooxygenase (Photinus pyralis), sequence (P08659 whole entry, looked up): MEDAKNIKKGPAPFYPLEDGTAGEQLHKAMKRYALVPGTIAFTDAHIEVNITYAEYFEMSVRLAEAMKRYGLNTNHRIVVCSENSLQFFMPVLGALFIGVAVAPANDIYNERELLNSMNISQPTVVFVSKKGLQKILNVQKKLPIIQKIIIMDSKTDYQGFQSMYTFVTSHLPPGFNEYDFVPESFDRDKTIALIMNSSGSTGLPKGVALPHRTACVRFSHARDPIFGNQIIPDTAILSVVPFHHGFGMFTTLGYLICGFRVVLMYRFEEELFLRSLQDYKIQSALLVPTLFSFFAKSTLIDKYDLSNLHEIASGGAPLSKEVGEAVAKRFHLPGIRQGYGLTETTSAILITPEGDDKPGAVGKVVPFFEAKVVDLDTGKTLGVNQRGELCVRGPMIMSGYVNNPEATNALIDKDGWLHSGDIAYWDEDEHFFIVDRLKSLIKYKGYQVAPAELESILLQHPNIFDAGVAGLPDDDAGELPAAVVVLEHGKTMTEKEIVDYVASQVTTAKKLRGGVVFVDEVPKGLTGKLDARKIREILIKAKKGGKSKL

[10] = system: Wnt5a (protein binding on small-molecule microarray); experiment: Wnt5a binders on small-molecule microarray, primary screen, biophysical, 635/667 nm fluorescence (AID 1142); details: 635 nm fluorescence, higher = more signal;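 also: fluorescence read at 667 nm with signal to noise per printed feature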
[11] = cell viability in Huh7 cells, primary screen, cytotoxicity control for HCV replication inhibitor project, CellTiter-Glo luminescence, basal, 48 h (AID 1143); details: Huh7 HCV replicon, higher = more signal, called active from +8 up or from −8 down;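 also: Huh7 hepatoma cells carrying a hepatitis C replication reporter with no stimulus; test concentration not given here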
[12] = P. aeruginosa biofilm formation inhibitors, primary screen, PAO1 strain, BacTiter-Glo luminescence, LB-PBS (AID 1144); details: 12 h, higher = more signal
[13] = CREB reporter modulators without forskolin, primary screen, cell-based, PC12, CRE-LacZ reporter, unstimulated (AID 1145); details: no forskolin, luminescence, 4.5 h, higher = more signal, called active from +8 up or from −8 down
[14] = CREB reporter modulators under forskolin, primary screen, cell-based, PC12, CRE-LacZ reporter, forskolin-stimulated (AID 1146); details: luminescence, 4.5 h, higher = more signal, called active from +8 up or from −8 down;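 also: PC12 cells with 6xCRE LacZ reporter stimulated by forskolin 10 µM; beta-galactosidase reporter signal reflecting CREB driven transcription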
[15] = biological target: Streptavidin (Streptomyces avidinii) (UniProt P22629); experiment: streptavidin binders on small-molecule microarray, primary screen, artefact control for SMM compound annotation, biophysical, 635/667 nm fluorescence (AID 1147); details: streptavidin binding, higher = more signal;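 also: signal reflects streptavidin binding to arrayed compounds as a control protein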
Streptavidin (Streptomyces avidinii), sequence (P22629 whole entry, looked up): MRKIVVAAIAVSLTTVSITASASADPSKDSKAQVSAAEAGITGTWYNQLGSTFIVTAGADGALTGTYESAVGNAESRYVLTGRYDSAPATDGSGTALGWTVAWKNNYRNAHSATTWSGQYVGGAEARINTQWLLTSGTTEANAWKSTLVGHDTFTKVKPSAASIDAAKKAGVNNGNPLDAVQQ

[16] = small-molecule binders of probe aInhba, primary screen, biochemical, small-molecule microarray, 635/667 nm fluorescence (AID 1148); details: higher = more signal;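 also: score merges 667nm spot fluorescence with signal-to-noise for antibody binding to printed compounds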
Torsin-1A (Homo sapiens) [17] = biological target: Torsin-1A (Homo sapiens) (UniProt O14656); experiment: torsin A binders from cell lysate, primary screen, small-molecule microarray, wild-type, 635/667 nm (AID 1149); details: COS7 hTOR1A-WT lysate, 635 nm fluorescence, higher = more signal
Torsin-1A (Homo sapiens), sequence (O14656 whole entry, looked up): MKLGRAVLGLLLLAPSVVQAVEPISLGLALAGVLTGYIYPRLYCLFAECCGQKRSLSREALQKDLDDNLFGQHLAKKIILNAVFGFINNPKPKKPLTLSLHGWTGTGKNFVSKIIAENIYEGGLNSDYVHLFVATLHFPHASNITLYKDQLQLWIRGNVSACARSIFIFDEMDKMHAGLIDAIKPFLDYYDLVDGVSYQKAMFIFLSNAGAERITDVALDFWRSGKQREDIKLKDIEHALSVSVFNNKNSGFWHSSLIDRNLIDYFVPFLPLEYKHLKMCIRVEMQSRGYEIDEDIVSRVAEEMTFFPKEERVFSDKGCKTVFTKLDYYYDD

Torsin-1A (Homo sapiens) [18] = biological target: Torsin-1A (Homo sapiens) (UniProt O14656); experiment: small-molecule binders of mutant TOR1A in lysate, primary screen, cell lysate, small-molecule microarray, COS7 lysate, 635/667 nm fluorescence (AID 1150); details: COS7 hTOR1A mutant lysate, 635 nm fluorescence, higher = more signal;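 also: score pools 667 nm emission and signal to noise measuring lysate protein binding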
[19] = system: Sonic hedgehog protein (Shh); experiment: small-molecule binders of Shh protein, primary screen, biochemical, small-molecule microarray, 635/667 nm fluorescence (AID 1151); details: small-molecule microarray binding, 635 nm fluorescence; higher = more signal;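 also: Shh protein binding to compounds spotted on small-molecule microarray slides; score combines spot fluorescence intensity with signal-to-noise across triplicate slides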

Compound | composite z-score [1] | composite z-score [2] | composite z-score [3] | composite z-score [4] | composite z-score [5] | composite z-score [6] | z-score [7] | composite z-score (Lefty1) | composite z-score [8] | z-score [9] | composite z-score [10] | z-score [11] | z-score [12] | z-score [13] | z-score [14] | composite z-score [15] | composite z-score [16] | composite z-score (Torsin-1A (Homo sapiens) [17]) | composite z-score (Torsin-1A (Homo sapiens) [18]) | composite z-score [19]
O=C1NC(=O)C2C1C=CC(C(O)c1ccco1)N2Nc1ccccn1 (stereo not given) | -0.324 | -0.0286 | -0.429 | -0.17 | 0.292 | -0.127 | -0.109 | -0.042 | 0.325 | -1.42 (inactive) | 0.0477 | 0.829 (inactive) | 0.0748 (inactive) | -0.522 (inactive) | 0.413 (inactive) | -0.124 | -0.221 | 0.322 | 0.316 | 0.366
CCCCC(O)C1C=CC2C(=O)N(c3ccccc3)C(=O)C2N1Nc1ccc(C(C)C)cc1 (stereo not given) | 0.236 | 1.22 | 0.536 | 1.01 | 0.967 | -0.138 | -0.142 | 0.451 | 0.394 | -1.46 (inactive) | 0.261 | -0.714 (inactive) | -0.905 (inactive) | 1.38 (inactive) | 0.232 (inactive) | 0.486 | 0.341 | -0.149 | 0.214 | -0.207
Cc1cc(C)c(C(O)C2C=CC3C(=O)N(c4ccccc4)C(=O)C3N2Nc2ccc(C(C)C)cc2)c(C)c1 (stereo not given) | 1.11 | 1.26 | 1.22 | 1.02 | 0.811 | 0.375 | 0.178 | -0.138 | 1.39 | -0.197 (inactive) | 0.704 | 0.366 (inactive) | -0.342 (inactive) | 0.629 (inactive) | 1.07 (inactive) | 1.71 | 0.375 | 0.385 | 0.333 | -0.297
COC(=O)[C@@]1(Cc2ccc(OC)cc2)[C@@H]2C(=CC(=O)[C@H]2CC(=O)C(=O)N(C)C)CN1C(=O)c1ccccc1 | 0.318 | 1.23 | 0.242 | 0.833 | 0.433 | -0.139 | 0.437 | -0.973 | 0.521 | 2.12 (inactive) | 0.956 | -3.7 (inactive) | -0.946 (inactive) | 0.0109 (inactive) | 0.0777 (inactive) | 1.23 | 1.04 | 0.0826 | 0.387 | -0.671
COCCCNC(=O)[C@@]1(Cc2ccccc2N=[N+]=[N-])N=C(c2ccc(OCCCO)cc2)O[C@H]1c1ccccc1 | 2.18 | 1.21 | 0.854 | 0.776 | 1.46 | 1.03 | 0.624 | 0.256 | 0.759 | -0.97 (inactive) | 1.51 | -4.36 (inactive) | -1.31 (inactive) | 0.558 (inactive) | -0.472 (inactive) | -0.459 | 0.0589 | 3.67 | 3.61 | 0.55
CO[C@H]1O[C@H](CO)[C@@H](OC(=O)Nc2ccc3c(c2)OCO3)[C@H](OC(=O)c2cc3ccccc3[nH]2)[C@H]1OC(=O)c1cc2ccccc2[nH]1 | 0.935 | -0.174 | 0.622 | -0.3 | 0.372 | 0.791 | -1.56 | 0.366 | -0.0971 | -2.78 (inactive) | 0.0957 | -2.92 (inactive) | -1.37 (inactive) | 1.03 (inactive) | -1.29 (inactive) | 0.483 | -0.128 | 0.103 | -0.214 | 0.458
CC(C)N1C(=O)c2ccccc2[C@@H](C(=O)NC2CC2)[C@@H]1c1ccc(CO)cc1 | 1.89 | 0.934 | -0.361 | 0.868 | 1.04 | 1.08 | 1.04 | 0.147 | 0.22 | -0.161 (inactive) | 0.302 | -0.264 (inactive) | -0.226 (inactive) | 0.001 (inactive) | -0.3 (inactive) | 0.381 | -0.0059 | 0.775 | 0.852 | 0.531
COC1OC[C@]2(C)[C@H]3C4=C(CN2C(=O)OC(C)(C)C)[C@H](C)C(CO)C(CO)C4CC[C@@H]13 (stereo not given in full) | 2.1 | 1.24 | 1.14 | 0.998 | 1.05 | -0.636 | 2.03 | -0.664 | 1.41 | 0.0207 (inactive) | 0.987 | -0.14 (inactive) | 0.326 (inactive) | 0.197 (inactive) | 0.212 (inactive) | 2.17 | 0.109 | 0.288 | 0.86 | -0.0425
COc1ccc([Si](C)(C)[C@H]2[C@H](CCO)O[C@@]3(C(=O)N(Cc4cccc(N5C(=O)COc6ccccc65)c4)c4ccccc43)[C@@H]2C)cc1 | 0.354 | -0.0131 | -0.0804 | 0.0563 | 0.196 | -0.032 | 1.17 | -0.236 | 0.715 | -1.17 (inactive) | -0.285 | -6.25 (inactive) | -1.83 (inactive) | 2.41 (inactive) | -1.52 (inactive) | 0.174 | -0.128 | -0.451 | -0.298 | 0.419
CC1CC/C=C\[C@H]2OC34C=CCN(C(C)C)C(=O)[C@H]3N(CCCCCCO)C(=O)[C@@H]4C2C(=O)O1 (stereo not given in full) | -0.641 | -1.09 | -0.278 | -1.25 | -0.583 | -1.09 | 0.378 | -0.547 | -0.451 | -3.19 (inactive) | -0.574 | -0.183 (inactive) | -1.31 (inactive) | -0.342 (inactive) | -0.816 (inactive) | -0.931 | -0.323 | -1.83 | -1.19 | -0.159
